Assay outcomes from PubChem.
The full list was thinned out, with hits kept by preference.
NS1 inh: qHTS Assay for Inhibitors of Influenza NS1 Protein Function; AID 2326, 2010; 0.4% of 270,000 active; Potency, µM (top dose mostly 46.1 µM); calls by dose curve; also: actives are rising curves; nearly all actives have a fitted effect of over 50% in size
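Read-out: OD600 growth recovery of NS1-expressing budding yeast. Cells grown overnight at 30C in -URA glucose medium, washed, resuspended and diluted 1:100 in 2% galactose assay medium, pH 6.0. Same strain lacking NS1 served as positive control.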
Cruzain noTriton: qHTS Assay for Promiscuous and Specific Inhibitors of Cruzain (without detergent); purified cruzain, Z-FR-AMC fluorescence, no detergent; Cruzipain (Trypanosoma cruzi), P25779; 2.3% of 200,000 active; Potency, µM, hits mostly inhibitors; also: nearly all actives have a fitted effect of over 40% in size
Target sequence (P25779 123-467 limits assumed): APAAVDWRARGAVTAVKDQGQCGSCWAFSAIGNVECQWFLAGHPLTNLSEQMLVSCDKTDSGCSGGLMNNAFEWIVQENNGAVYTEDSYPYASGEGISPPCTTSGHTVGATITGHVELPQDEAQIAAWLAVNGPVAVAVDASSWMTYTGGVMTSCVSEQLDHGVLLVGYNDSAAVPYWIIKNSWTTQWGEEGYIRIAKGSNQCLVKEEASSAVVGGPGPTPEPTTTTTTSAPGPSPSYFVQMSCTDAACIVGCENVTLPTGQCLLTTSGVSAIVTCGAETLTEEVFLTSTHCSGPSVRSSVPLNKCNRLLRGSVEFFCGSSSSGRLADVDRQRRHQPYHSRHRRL
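Purified cruzain at 1.5 nM, pre-incubated 15 min with compound at room temperature in 100 mM sodium acetate pH 5.5, 5 mM DTT, 0.00005% Triton X-100. Reaction started with 2 uM Z-FR-AMC; AMC fluorescence increase over 60 s gives rate.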
Cruzain Triton: qHTS Assay for Promiscuous and Specific Inhibitors of Cruzain (with detergent) | AID 1478, 2009 | Potency, µM, most hits filed as inhibitors | 0.43% of 200,000 active | purified cruzain, Z-FR-AMC fluorescence, 0.01% Triton; also: nearly all actives have a fitted effect of over 40% in size
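Compounds were screened in titration against cruzain (1.5 nM) with 0.01% Triton X-100 to counter colloidal aggregation. Activity was the AMC fluorescence increase over 60 s after adding 2 uM Z-FR-AMC at pH 5.5.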
Each line names hits and unclear results; the compound was inactive in the other large screens. Unless noted, calls follow the shape of the dose curve; as a rule, active = well fitted curve in the direction sought with a large enough effect; inconclusive = small, poorly fitted or top-dose-only effect, or another doubt; inactive = no such curve, though single readings can be large; an effect the other way counts as inactive or inconclusive.

O=C(NCc1cccnc1)c1sc2cc(Cl)ccc2c1Cl	none
Cc1ccc(-c2nc3ccccc3[nH]2)cc1NC(=O)COc1ccc(Cl)cc1Cl	none (no result: NS1 inh)
O=C(NC(C(=O)N/N=C/c1c2ccccc2cc2ccccc12)c1n[nH]c(=O)c2ccccc12)c1ccccc1 (stereo unspecified)	Cruzain noTriton 13µM
O=C(c1cc2sccc2n1Cc1ccccc1)N1CCCc2ccccc21	Cruzain noTriton 20µM
CCC(C)C(NC(=O)C1CCC(=O)N1C(=O)OCc1ccccc1)C(=O)NC(Cc1ccccc1)C(N)=O (stereo unspecified)	none (no result: Cruzain noTriton, Cruzain Triton)
O=c1ccc2cc(OC3OC(CO)C(O)C(O)C3O)c(O)cc2o1 (stereo unspecified)	Cruzain noTriton 13µM, Cruzain Triton 7.9µM (no result: NS1 inh)
CCN(Cc1ccccc1)Cc1c(O)ccc2c(=O)c(-c3ccc(Cl)cc3)c(C(F)(F)F)oc12	none (no result: NS1 inh)
CCc1ccc(N(CC(=O)Nc2ccc(NC(C)=O)cc2)S(=O)(=O)c2ccccc2)cc1	NS1 inh inconclusive, Cruzain noTriton inconclusive
CCc1cc(=O)oc2cc(O[C@@H]3O[C@H](CO)[C@@H](O)[C@H](O)[C@H]3O)c(Cl)cc12	none (no result: Cruzain noTriton, Cruzain Triton)
COCCNC(=O)C1CCN(C(=O)c2cc3sccc3n2Cc2ccc(Cl)cc2)CC1	Cruzain noTriton inconclusive (no result: NS1 inh)
O=C(c1cc2sccc2n1Cc1ccccc1)N1CCc2ccccc21	NS1 inh inconclusive, Cruzain noTriton inconclusive
Cc1ccc(-c2nc3ccccc3[nH]2)cc1NC(=O)c1sc2cc(Cl)ccc2c1Cl	Cruzain noTriton 7.9µM
Cc1ccc(C)c2nc(SCC(=O)NCc3cccs3)c(C#N)cc12	none
Cc1cc2cccc(C)c2nc1SCC(=O)NNC(=O)c1ccco1	none (no result: Cruzain noTriton, Cruzain Triton)
CCOC(=O)c1c(NC(=O)CS(=O)(=O)c2ccc(Cl)cc2)sc2c1CCCC2	none (no result: NS1 inh)
CC(C)NC[C@H](O)c1ccc(N)c(C#N)c1	none (no result: NS1 inh)
O=C(O)c1ccccc1N/N=C/c1c(Sc2nnnn2-c2ccccc2)nc2ccccn2c1=O	none (no result: Cruzain noTriton, Cruzain Triton)
COc1ccc(OC)c(/C=N/NC(=O)CCN2CCN(C(c3ccccc3)c3ccccc3)CC2)c1	none
COc1ccc(CN(C)S(=O)(=O)c2nnc(NC(=O)c3ccc(C)cc3)s2)cc1OC	none (no result: Cruzain noTriton, Cruzain Triton)
CCn1ccnc1CN1CCc2c([nH]c3ccccc23)C1C(C)(C)C (stereo unspecified)	none (no result: Cruzain noTriton, Cruzain Triton)
Cc1cc(C)cc(NC(=O)/C(C#N)=C/c2cn(CC(=O)NCc3ccco3)c3ccccc23)c1	Cruzain noTriton 16µM
N#Cc1c(NC(=O)c2ccncc2)sc2c1CCC2	none
COC(=O)c1c(NC(=O)COC(=O)c2ccc(C)s2)sc2c1CCCCC2	none
CCOC(=O)c1c(NC(=O)CS(=O)(=O)c2ccc(C)cc2)sc2c1CCCCC2	Cruzain noTriton 4µM (no result: NS1 inh)
Cc1nc(NC(=O)c2ccco2)sc1-c1csc(Nc2ccc(Cl)cc2Cl)n1	Cruzain noTriton 13µM
Cc1cc(C)c(NC(=O)CN2C(=O)NC3(CCOc4ccccc43)C2=O)c(C)c1 (stereo unspecified)	none
Cc1cc(C(=O)Cn2nc(C(=O)O)c3ccccc3c2=O)c(C)n1-c1ccccc1	Cruzain noTriton 25µM
CCOC(=O)c1c(NC(=S)Nc2ccc(C)cc2)sc2c1CCC2	Cruzain noTriton inconclusive
Cc1ccc(Cc2cnc(NC(=O)c3ccco3)s2)cc1	none
CC(=O)Nc1ccc(NC(=O)C(C)OC(=O)CNC(=O)c2sc3ccccc3c2Cl)cc1 (stereo unspecified)	Cruzain noTriton 10µM, Cruzain Triton 11µM
Cc1cc(-c2nnc(SCC(=O)Nc3ccc(C(F)(F)F)cc3)n2C)no1	none (no result: Cruzain noTriton, Cruzain Triton)
COc1cccc(-c2ccc3c(N)c(C(=O)c4ccc(Br)cc4)sc3n2)c1	Cruzain noTriton 7.9µM (no result: NS1 inh)
O=C(NC(C(=O)N/N=C/c1ccccc1)c1n[nH]c(=O)c2ccccc12)c1ccccc1 (stereo unspecified)	none
CC1(OC(=O)c2cnc3ccccc3n2)C(=O)C=C2C=C(C3CC3)OC=C2C1=O (stereo unspecified)	none (no result: NS1 inh)
CCn1c(=N)c(C(=O)OC)cc2c(=O)n3ccccc3nc21	Cruzain Triton 0.2µM
COc1ccccc1-c1cc(-c2ccccc2)nc(SC(C(N)=O)c2ccccc2)c1C#N (stereo unspecified)	NS1 inh inconclusive, Cruzain noTriton 7.9µM
O=c1c(/C=N/Nc2ccccc2)c(Sc2nnnn2-c2ccccc2)nc2ccccn12	Cruzain noTriton 16µM
COc1ccc(-c2nc3ccccc3nc2-c2ccccc2)cc1	none (no result: Cruzain noTriton, Cruzain Triton)
COc1ccc(C2=C(CN(C)C)C(c3ccccc3)c3ccccc3O2)cc1 (stereo unspecified)	none
O=C(N/N=C/c1cn(-c2ccccc2)nc1-c1ccc(F)cc1)c1ccc2c(c1)OCO2	NS1 inh inconclusive, Cruzain noTriton inconclusive
O=C(Nc1nc2ccc(Cl)cc2s1)c1ccco1	Cruzain noTriton inconclusive
Nc1cc(OC(=O)c2ccco2)nn1S(=O)(=O)c1ccc(F)cc1	Cruzain noTriton 20µM, Cruzain Triton 25µM
N#Cc1nc(-c2cccc3ccccc23)oc1NCCN1CCCCC1	Cruzain Triton 28µM
